This is one part of the list. Results filed as inconclusive are left out. Active and inactive are the calls of the source. Calls come from the whole dose curve; as a rule, active = well fitted inhibition curve with a large enough effect; inconclusive = small, poorly fitted or top-dose-only effect; inactive = no such curve, though single readings can be large or run the other way.
Biological target: Phosphoglycerate kinase, glycosomal (Trypanosoma brucei brucei) (UniProt P07378)
Test: qHTS for inhibitors of Phosphogylcerate Kinase: Hit Validation Screen (AID 686980); note: nearly all actives have a fitted effect of over 65% in size
Settings: TbPGK coupled GAPDH assay, Kinase-Glo luminescence
Source text: Several species of the Trypanosomatidae family of parasitic protozoans cause a spectrum of diseases throughout the tropical and subtropical world. Sleeping sickness, caused by two subspecies of Trypanosoma brucei, is endemic to areas of sub-Saharan Africa, while Chagas disease, a manifestation of Trypanosoma cruzi infection, is prevalent throughout Central and South America. In addition, many species of Leishmania are responsible for a range of cutaneous and visceral diseases, causing ulcers, destructive lesions and kalaazar, a lethal infection of the viscera. Collectively, these organisms infect 30 million people worldwide (~500 million live in endemic areas), and account for ~130,000 deaths annually. Given their debilitating and prevalent nature, trypanosomatid parasites impose a heavy medical, economic and social burden on entire populations, primarily in the developing world. The problem is further exacerbated by the fact that existing treatments have progressed little in the past 50 years, and current drugs show high toxicity and poor efficacy. […] Blood-stream stages of T. brucei are entirely dependent on glycolysis as a source of ATP, and the tricarboxylic acid cycle and oxidative phosphorylation are both repressed. Glycolysis in axenically cultured T. cruzi, representing the intracellular pathogenic stage, is also essential for these parasites. […] Previous studies have shown that the glycolytic enzyme, phosphoglycerate kinase (PGK), is a viable target for drugs to kill these parasites. […] NIH Molecular Libraries Probe Production Network [MLPCN] NIH Chemical Genomics Center [NCGC] MLPCN Grant: R03 MH093212 PI Name: Malcolm Walkinshaw, University of Edinburgh
3ul of substrate/PGK buffer (columns 1,2,5-48) are dispensed into Greiner white solid bottom 1536-well assay plates; columns 3-4 receive only TEA buffer as 0x PGK controls. Compounds are then transferred via Kalypsys pin tool equipped with 1536-pin array (10nl slotted pins, V&P Scientific, San Diego, CA). Following addition of compound, 1ul of GAPDH (100nM final concentration, all columns) is added to initiate the reaction (this upstream coupling enzyme is necessary for in-well production of PGK substrate, 1,3-bisphosphoglycerate (1,3-BPG), which is unstable and not commercially available). The plates are then incubated at room temperature for 60 minutes. Kinase-Glo Plus reagent is added (2ul) and plates incubated for 10 minutes, before being transferred to a ViewLux high-throughput CCD imager (PerkinElmer) wherein single end-point measurements of luminescence are acquired using a clear filter. All reagents are diluted in an assay buffer consisting of 100mM TEA (pH 7.6), 5mM MgCl2 and 0.01% Tween-20.
Potency is the fitted concentration of half-maximal effect.

Sequence of Phosphoglycerate kinase, glycosomal (Trypanosoma brucei brucei) (P07378 whole entry, looked up): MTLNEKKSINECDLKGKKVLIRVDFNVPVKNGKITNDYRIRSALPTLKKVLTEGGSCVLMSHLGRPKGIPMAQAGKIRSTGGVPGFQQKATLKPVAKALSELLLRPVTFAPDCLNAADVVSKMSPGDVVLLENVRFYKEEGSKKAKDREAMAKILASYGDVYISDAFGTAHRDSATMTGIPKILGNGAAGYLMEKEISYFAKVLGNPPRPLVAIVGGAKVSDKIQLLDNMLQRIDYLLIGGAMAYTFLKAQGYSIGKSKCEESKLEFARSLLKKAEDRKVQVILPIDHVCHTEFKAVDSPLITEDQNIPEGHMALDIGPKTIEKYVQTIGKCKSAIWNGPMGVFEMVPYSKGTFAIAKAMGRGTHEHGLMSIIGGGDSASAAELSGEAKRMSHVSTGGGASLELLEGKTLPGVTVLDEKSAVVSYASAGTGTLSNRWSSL

Potency, active:
Cc1ccnc(NC(=O)c2ccoc2C)c1 14.6 µM, COc1ccc(Cl)cc1NC(=O)CCS(=O)(=O)c1ccc(Br)cc1 5.17 µM, Cc1ccc(-c2nc(SCc3ccc(Br)cc3)n3[nH]c(=O)cc3n2)cc1 9.19 µM, Cc1ccc(C(=O)O)cc1-c1ccc(/C=C2\SC(=O)N(CC(=O)Nc3ccc4c(c3)OCO4)C2=O)o1 8.19 µM, Cc1c(CC(=O)N2CCN(C(=O)C3COc4ccccc4O3)CC2)c(=O)oc2c(O)c(O)ccc12 (configuration not stated) 2.59 µM, O=C(Oc1ccc(-c2nc(-c3ccccn3)no2)cc1)c1ccccc1 16.3 µM, COCCCn1c(Cc2csc(Nc3cccc(Cl)c3)n2)nnc1SCC(=O)OC1CCCCC1 9.19 µM, C=CCn1c(C)cc(C2=NNC(=NCC)SC2)c1C 11.6 µM, O=C(CSc1nc2ccccc2c(=O)[nH]1)Nc1nc(-c2ccc(Br)cc2)cs1 4.11 µM, C=CC1=C(C(=O)O)N2C(=O)[C@@H](NC(=O)/C(=N/OCC(=O)O)c3csc(N)n3)[C@H]2SC1 0.116 µM, Cc1nonc1C(=O)N/N=C/c1ccc(O)cc1 5.8 µM, O=C1/C(=C/c2cccs2)CCc2ccccc21 14.6 µM

Reference: PubChem BioAssay (NCATS)
